High-throughput results deposited in PubChem BioAssay by National Center for Advancing Translational Sciences (NCATS).
HT1080NT lethal = kills 2HG-producing HT-1080-NT fibrosarcoma cells. HT-1080-NT fibrosarcoma viability, CellTiter-Glo ATP luminescence, 48 h. Potency, µM (highest dose often 46.1 µM), without a hit: at the highest dose activity, negative = less viability, most hits filed as cytotoxic. 1.6% of 360,000 active. AID 686970;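 note: NT is the 2HG producing partner of a matched IDH1 knockdown line; potency is the fitted concentration of half-maximal effect; 0% = DMSO-treated cells and -100% = media-only wells without cells; nearly all actives have a fitted effect of over 55% in size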
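HT-1080-NT; 750 cells/well; 5% FBS RPMI; 48 h compound, 37 degrees C; CellTiter-Glo luminescence; curve fitting and curve-class assignment.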
HT1080 IDH1KD tx = toxicity to HT-1080 IDH1 knockdown cells (counter line); Potency, µM (series often up to 46.1 µM), without a hit: top-dose activity, negative = toxicity, actives largely listed as cytotoxic; HT-1080 IDH1 knockdown viability, ATP luminescence, 48 h; 2% of 360,000 active;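 note: potency is the fitted concentration of half-maximal effect; 0% = DMSO wells and -100% = cell-free medium wells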
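Viability of IDH1-knockdown HT-1080 fibrosarcoma cells was assessed by CellTiter-Glo after 48 h at 37 °C with titrated compound; concentration-effect curves were classified by fit quality and response size.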
DT40 TDP1 no CPT = qHTS for Inhibitors of human tyrosyl-DNA phosphodiesterase 1 (TDP1): qHTS in cells in absence of CPT; DT40 Tdp1-/- hTDP1 cells, no CPT, ATP luminescence, 48 h; Potency, µM (top dose mostly 46.2 µM), for the others: at the highest dose activity change, negative = growth inhibition, most hits filed as inhibitors; 15% of 420,000 active; note: potency is the fitted concentration of half-maximal effect; nearly all actives have a fitted effect of over 55% in size
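Cells were dispensed at 400 per well, compounds added by pin tool, plates incubated ≥48 hr at 37 °C, then CellTiter-Glo added for 30 min at room temperature before luminescence reading. Line: DT40 Tdp1-/- complemented with hTDP1; camptothecin omitted.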
IL-1B inflam inh = blocks inflammasome-driven IL-1 beta release. THP-1 LPS/ATP IL-1B secretion, AlphaLISA, 16 h; active compounds read low. activity change, % at 57.5 µM. 4.7% of 360,000 active; in the data active = activity change below about -50%; inconclusive = mostly about -30% to -49%
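THP-1 cells pretreated 1 hr with compounds (up to 57.5 uM final), then stimulated with LPS (250 ng/mL final) plus ATP (1.25 mM final); secreted IL-1B measured by AlphaLISA after 16 hr, decreased signal indicating inhibition.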
DT40 TDP1 CPT = DT40-hTDP1 cell growth loss with CPT | chicken DT40 Tdp1-/-;hTDP1 cells + 20 nM CPT, ATP luminescence, 48 h | Potency, µM (top dose mostly 46.2 µM), inactives show at the top dose activity change, negative = growth inhibition, usual class: inhibitors | 12% of 420,000 active | AID 686979; note: potency is the fitted concentration of half-maximal effect; nearly all actives have a fitted effect of over 55% in size
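Cell growth measured by CellTiter-Glo luminescence after a minimum 48 h, 37 C compound exposure with 20 nM CPT in Tdp1-knockout DT40 cells stably expressing hTDP1, seeded 400/well; qHTS titration format.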
* hit, by the source's call; ? = inconclusive; / = no result shown; ! = not confirmed by another sample. Shown are actives, neighbours in structure and some others; about 19% of the full set was active somewhere. Unless noted, calls come from the whole dose curve; as a rule, active = well fitted curve in the direction sought with a large enough effect; inconclusive = small, poorly fitted or top-dose-only effect, or another doubt; inactive = no such curve, though single readings can be large; an effect the other way counts as inactive or inconclusive. Unless noted, % is set by controls: 0 for no effect and ±100 for the full control effect.

SMILES	HT1080NT lethal	HT1080 IDH1KD tx	DT40 TDP1 no CPT	IL-1B inflam inh	DT40 TDP1 CPT
O=C(O)/C=C\CO	/	/	0%	/	-1%
Nc1cc(C(=O)Nc2ccc(Cl)cc2)ccc1N1CC2CC(C1)c1cccc(=O)n1C2 (centres undefined)	-5%	-15%	10µM*	-2	21µM*
O=C(c1ccc2c(c1)OCO2)C1CCCN(Cc2ccc(F)c(F)c2)C1 (centres undefined)	-4%	-11%	-24%	0	-19%
COC(=O)[C@@H]1N=C(c2ccc(OC)cc2)O[C@]12C(=O)N(C)c1ccc(Cl)cc12	-20%	2%	?	2	?
COc1cc(OC)c(/C=C2\C(=O)Nc3ccccc32)c(OC)c1	?	2.6µM*	2.6µM*	-2	2.6µM*
Cc1nc2ccccc2c(=O)n1-c1ccccc1Cl	/	/	24µM*	/	?
c1ccc(CN2Cc3ccccc3-n3nncc3C2)cc1	-2%	-3%	?	13	-5%
COC(=O)C[C@]1(C(=O)OC)CN(C#N)N(c2ccc(Cl)cc2)C12c1ccccc1-c1ccccc12	10µM*	4.1µM*	0.92µM*	-105*	1µM*
CN1CCc2c(c(N3CCCCC3)nc3n[nH]c(N)c23)C1	1%	7%	-3%	-16	-9%
Cc1c(NC(=O)Nc2cccc(C(F)(F)F)c2)sc2nc3n(c(=O)c12)CCC(C)CC3 (centres undefined)	/	/	18µM*	/	13µM*
O=C(Nc1ccc2oc(-c3cccnc3)nc2c1)c1ccc(-c2cccc(Cl)c2)o1	/	/	7.3µM*	/	-78%
CCCOC(=O)C1C2CCC(O2)C1C(=O)O (centres undefined)	-14%	?	-13%	26	-7%
FC(F)(F)C1=NC(C(F)(F)F)=NP(N2CCOCC2)(N2CCOCC2)=N1	5%	3%	-1%	17	2%
c1cnc(OCCN2CC2)cn1	-3%	-6%	13µM*	-2	8.2µM*
O=C(Cn1ncc2c3ccccc3n(Cc3ccccc3F)c2c1=O)N1CCC2(CC1)OCCO2	25%	15%	12µM*	?	23µM*
O=C(Nc1ccc(Br)cc1)c1cc(Br)cc(Br)c1O	/	/	-2%	/	-25%
COc1ccc(CN2CCCC(C(=O)c3ccc(Cl)cc3)C2)c(OC)c1 (centres undefined)	?	9.2µM*	18µM*	-68*	?
NCCc1ccc(OCc2ccccc2)c(OCc2ccccc2)c1	-25%	?	12µM*	-82*	16µM*
COC(=O)C1=C(c2ccc(F)cc2OCc2ccccc2)C[C@@H]2CC[C@H]1N2C(=O)NCCO	11%	12%	-19%	13	3%
CCN(CC)P(=O)(Nc1ccc(Br)cc1)c1c(C)nn(CCC#N)c1NC(=O)c1ccc(Cl)cc1 (centres undefined)	-2%	-2%	?	-19	?
CCSc1nc2n(n1)C(c1ccc(Cl)cc1Cl)C(C(=O)Nc1ccccc1C)=C(C)N2 (centres undefined)	/	/	13µM*	/	18µM*
COc1ccccc1N=c1scc(-c2ccc(S(=O)(=O)N3CCCC3)cc2)n1C	/	/	2.9µM*	/	5.2µM*
COc1ccccc1CNCCc1ccc(F)cc1	-21%	-22%	-21%	0	?
C[C@]12CC[C@@H](O)CC1=CC(=O)C1C2CC[C@]2(C)C(=O)[C@H](O)CC12 (some centres undefined)	0%	10%	-15%	4	-8%
c1cc(N2CCCC3(CCNCC3)C2)ccn1	/	/	9.2µM*	/	9.2µM*
SMILES	HT1080NT lethal	HT1080 IDH1KD tx	DT40 TDP1 no CPT	IL-1B inflam inh	DT40 TDP1 CPT
COC(=O)C1=C(c2ccc(F)cc2OCc2ccccc2)C[C@@H]2CC[C@H]1N2C(=O)NCCNC(C)=O	1%	-13%	?	-13	?
CC(NC(C)(C)C)C(=O)c1cccc(Cl)c1 (centres undefined)	16%	8%	16µM*!	20	-3%
O=c1[nH]c2ccccc2n1C1CCN(C(c2cccc3ccccc23)c2nnnn2Cc2ccccc2)CC1 (centres undefined)	?	?	8.2µM*	?	12µM*
C=C(C)[C@@]12OC3(c4ccccc4)O[C@@H]1C1[C@@H]4O[C@]4(CO)[C@@H](O)[C@]4(O)C(=O)C(C)=C[C@H]4[C@@]1(O3)[C@H](C)[C@H]2OC(=O)/C=C/C=C/c1ccccc1 (some centres undefined)	?	?	3.3µM*	97	16µM*
COc1ccc(-c2ccc(OC)c(OC)c2OC)cc1	?	?	5.2µM*	36	15µM*
Cc1ccc(N=Nc2cc(C)ccc2N)cc1	?	?	0%	10	-26%
Cn1ncnc2c(=O)n(C)c(=O)nc1-2	0.52µM*	1µM*	0.29µM*	-108*	0.21µM*
CCC(=NCc1cccnc1)c1c(O)n(-c2ccc(C)cc2)c(=O)[nH]c1=O	8%	8%	-3%	2	?
COc1cccc(C(=O)C2CCCN(Cc3cccc4c3OCO4)C2)c1 (centres undefined)	-29%	-15%	?	4	?
COc1ccc2nc3c(C)n(C)ccc-3c2c1	2%	-19%	?	15	?
CCn1c(C)c(C(=O)O)c2cc(OC)ccc21	8%	10%	1%	38	-8%
CC1CCN(C(=O)C2CCN(c3nnc(-n4cccc4)s3)CC2)CC1	4%	-15%	?	0	-28%
CCOP1(=S)Oc2cc3c(cc2C(C(=O)OC)(C(F)(F)F)O1)OCO3 (centres undefined)	5%	4%	?	-5	13µM*
Cc1ccc(-c2nc3c(=O)n(C)c(=O)nc-3n(C)n2)cc1	/	/	0.5µM*	/	0.63µM*
O=C(Nc1ccc(OC(F)(F)F)cc1)Oc1ccccc1N1CCCCC1	9%	1%	?	-7	?
CCOc1ccc(N2C(=O)/C(=C/c3ccco3)C(=O)NC2=S)cc1	-11%	-7%	0%	0	-14%
O=c1[nH]c(=S)n(C2CC2)c(O)c1/C=N/Nc1cccc2ccccc12	-1%	-9%	?	6	16µM*
O=c1c2ccccc2nc(/C=C/c2cccc3ccccc23)n1-c1ccc(Cl)cc1	/	/	26µM*	/	21µM*
